Among the data in PubChem BioAssay AID1554 (Broad Institute, 2009) are inhibition values, retold here.

Among all 300,000 compounds or so, about 520 (0.17%) were called active. This excerpt belongs to a sample that is enriched for actives. Unmarked numbers belong to inactive results. No stated cut-off is given here; in the data, active means inhibition above about 50%; inconclusive means no clear call, values can overlap the other calls; inactive means below that.

This test is described as follows: PubChem AID 1554. The note with it: BJeLR (HRASV12) viability, CellTiter-Glo ATP luminescence, 48 h; stronger effect = higher value; concentration not given here.
Turning to `Cc1cccc(NC(=O)/C=C/c2ccc3c(c2)OCO3)n1`, the inhibition was -11.7%.

As for `C/C(=N/NC(=O)CN1CCN(S(=O)(=O)c2ccc(Br)cc2)CC1)c1ccncc1`, the inhibition is 4.03%. To `CC12CCC(C(=O)N(CCC#N)CCC#N)(CC1=O)C2(C)C` (stereo unspecified) belongs -15.4%.

For `COc1cccc(C(=O)Nc2ccc(N3CCCC3)cc2)c1`, the inhibition is 52.9% (active). To `Nc1nc(-c2sc3nc4c(cc3c2N)CCCC4)nc(N2CCOCC2)n1` belongs -1.17%; to `COC(=O)c1ccc(COC(=O)c2c(C)nn(Cc3ccccc3Cl)c2Cl)o1`, -0.748%; to `CC[C@]1(O)C[C@@H]2CN(CCc3c([nH]c4ccccc34)[C@@](C(=O)OC)(c3cc4c(cc3OC)N(C)[C@H]3[C@@](O)(C(=O)OC)[C@H](OC(C)=O)[C@]5(CC)C=CCN6CC[C@]43[C@@H]65)C2)C1`, 69.1% (active). Consider `COc1ccc(C(=O)O)cc1S(=O)(=O)NCc1cccnc1`, for which the inhibition was 4.17%. Regarding `COc1ccc(Nc2ncc(F)c(N3CCOCC3)n2)cc1`, the inhibition was -4.96%.

`O=C(CCC(=O)NNc1nc2ccccc2c2nc(-c3ccccc3)nn12)NCCCN1CCCC1=O`: the inhibition was 0.872%. Consider `CCOC(=O)c1sc(NC(=O)CSc2nc(O)c(Cc3ccccc3)c(=O)[nH]2)nc1C`, for which the inhibition is 5.77%. To `Cc1cc(C)c(NC(=O)CN2CCCCCC2)c(C)c1` belongs -2.78%.

For the molecule `COc1ccc(CCNC(=O)COC(=O)Cc2cc(OC)c(OC)c(OC)c2)cc1`, the inhibition was 0.941%. Next, `CCOc1ccc2[nH]c3nc(SCC(=O)NC4CCCC4)nnc3c2c1`: 19.9%; `Cc1ccc(S(=O)(=O)n2cccc2CO)cc1`: -3.34%; `CSCCC(NC(=O)COc1ccccc1)C(=O)OCCOc1ccc(F)cc1` (stereo unspecified): -6.51%. `N#Cc1cccc(CN2CCC(=O)N([C@H](CO)c3ccccc3)CC2)c1`: the inhibition is 4.84%. Next, `CCOC(=O)c1cc2cc3ccccc3cc2oc1=O`: -11.8%.

As for `Cc1ccc(/C=C/C(=O)Nc2ccc([N+](=O)[O-])c(NC(=O)/C=C/c3ccc(C)o3)c2)o1`, the inhibition was -29.1%. Next, `COC(=O)c1c(NC(=O)c2ccccc2F)sc2c1C(C(=O)OC)CC2` (stereo unspecified): -1.69%; `COc1ccccc1N1CCN(C(=O)c2cc(=O)c3cc(C)ccc3o2)CC1`: 8.05%. To `COc1ccc(NC(=O)C(C)N2c3cccc4cccc(c34)S2(=O)=O)c(OC)c1` (stereo unspecified) belongs -7.67%; to `CN(C)N1C(N)=C(C#N)C(c2ccc(Br)cc2)C2=C1CCCC2=O` (stereo unspecified), -10.4%; to `COc1ccc(C(CCN(Cc2ccc(OC)c(OC)c2)C(=O)CCl)c2ccccc2)cc1` (stereo unspecified), 85.3% (active). For `COc1cc(OC)cc(C(=O)N[C@H](C(=O)OCC(=O)NC(C)c2ccccc2)C(C)C)c1` (stereo partly specified), the inhibition is -3.17%. To `COc1ccccc1NC(=O)c1cc(N2C(=O)C3C4CCC(C4)C3C2=O)ccc1Cl` (stereo unspecified) belongs -10.4%. Next, `CC(C)(C)OC(=O)NC(Cc1ccccc1)C(=O)NC(CSC1CCCCO1)C(=O)NN` (stereo unspecified): 10.4%; `COc1ccc(N2CCN(C(C)=C3C(=O)c4ccccc4C3=O)CC2)cc1`: 2.27%. To `CC1(C)CC(N2CCN(C(c3ccccc3)c3ccccc3)CC2)=CC(=[N+]2CCCCC2)C1` belongs 70.6% (active); to `COc1ccc(CN(C)C(=O)CC(c2ccccc2)c2ccccc2)cc1`, 3.85%; to `COc1ccc2c(c1)N(C)/C(=C1/SC(=S)N(NC(C)=O)C1=O)S2`, 1.69%.

With `CCCn1c(=N)n(CC(=O)c2ccc(Cl)c(Cl)c2)c2ccccc21`, the inhibition was 3.45%. Next, `Oc1ccc2ccccc2c1N=Nc1nccs1`: 77.1% (active); `Clc1ccc2c(c1)C1=C(C(c3ccncc3)O2)C(c2ccc(Br)cc2)n2ncnc2N1` (stereo unspecified): -10%. Next, `O=C(c1cccc(F)c1)N1CCC(O)(c2cccnc2)CC1`: 1.27%; `CCCc1cc(=O)[nH]c(SCC(=O)OCc2ccccc2)n1`: -0.726%; `NC(=O)CC[C@@H]1NC(=O)[C@H](CO)NC(=O)c2cc([N+](=O)[O-])cc(I)c2NCC[C@@H](C(N)=O)NC1=O`: -1.96%.

For the molecule `Cc1c(NC(=O)Nc2cccc([N+](=O)[O-])c2)c(=O)n(-c2ccccc2)n1C`, the inhibition is 1.78%. To `CC[C@]1(O)CC2CN(CCc3c([nH]c4ccccc34)[C@@](C(=O)OC)(c3cc4c(cc3OC)N(C=O)[C@H]3[C@@](O)(C(=O)OC)[C@H](OC(C)=O)[C@]5(CC)C=CCN6CC[C@]43[C@@H]65)C2)C1` (stereo partly specified) belongs 34.8%; to `CCCc1cc(=O)[nH]c(SCC(=O)c2c(N)n(CC(C)C)c(=O)n(C)c2=O)n1`, 63.2% (active). `CN(c1ccccc1)S(=O)(=O)c1cccc(C(=O)NNC(=O)c2ccncc2)c1`: the inhibition was -13.6%. To `CCOC(=O)C1CCCN(S(=O)(=O)c2ccc3c(c2)C(C)(C)C(=O)N3C)C1` (stereo unspecified) belongs -8.48%; to `CCC(C)Sc1nc2c(cnn2-c2ccc(F)cc2)c(=O)[nH]1` (stereo unspecified), -2.29%; to `O=C(/C=C/c1ccc([N+](=O)[O-])o1)NNC(=O)c1ccc(F)cc1`, 60.3% (active). For the molecule `O=C(NCc1ccco1)c1ccc(NS(=O)(=O)c2cccc([N+](=O)[O-])c2)cc1`, the inhibition was 5.53%. As to `CC12C(=O)N(n3cnnc3)C(=O)C1C1C=CC2C1` (stereo unspecified), the inhibition was 6.14%. Next, `COCCNS(=O)(=O)c1cc(Br)ccc1OC`: -2.67%; `Cc1nnc(NC(=O)/C=C/c2ccco2)s1`: 2.63%. In the case of `CC(NC(=O)CC1SC(N)=NC1=O)c1ccccc1` (stereo unspecified), the inhibition is 4.16%. As to `CCOc1c(N2CCCCC2)c(=O)c1=O`, the inhibition is 5.32%. To `CSc1n[nH]c(=S)n1N` belongs 6.98%; to `Cc1cc(=O)[nH]c(SCc2ccc(Cl)cc2)n1`, 0.607%; to `CC(NC(=O)CCCC1CCCCC1)c1ccc(S(N)(=O)=O)cc1` (stereo unspecified), 10.8%. `COc1ccc(S(=O)(=O)N2CCCCCC2)cc1C(=O)N(C)Cc1cccc(OC)c1OC`: the inhibition is -3.35%. Next, `COc1cc(CN2CCN(Cc3ccc(C)cc3)CC2)c([N+](=O)[O-])cc1OC`: 1.71%; `N#C/C(=C(\O)C(F)(F)F)c1nnc2n1CCCCC2`: -1.07%. On to `Cc1ccc(-c2nn(-c3ccccc3)cc2/C=N/NC(=O)c2ccc3c(c2)OCO3)cc1`, for which the inhibition is 11.4%.

In the case of `Cn1cc(CNC(=O)c2ccc(OC3CCN(Cc4ccccn4)CC3)cc2)cn1`, the inhibition is 2.21%. Next, `CC(OC(=O)CN1C(=O)C2CCCCC2C1=O)C(=O)Nc1ncc(Cl)cc1Cl` (stereo unspecified): 6.26%.

For `CCOC(=O)c1c(N)sc2c1CCCC2=O`, the inhibition was 7.59%. Turning to `O=C(CCC(=O)n1ncc2ccccc21)NCc1ccccc1Cl`, the inhibition is 2.75%. Next, `CCN1C(=O)[C@@H]2[C@@H](c3ccc(-c4ccccc4)cc3)N3CCCC[C@@]3(C(=O)OC)[C@@H]2C1=O`: 6.3%. As to `C=CCn1c(SCC(=O)c2ccc(Br)cc2)nnc1C(C)NC(=O)Cc1ccc(OC)cc1` (stereo unspecified), the inhibition is 2.52%. Next, `Cc1ccc(CSCCNC(=O)CN(c2ccc(F)cc2)S(C)(=O)=O)cc1`: -8.45%. Next, `O=C1C2CCCN2C(=O)N1CCCCN1CCN(c2cccc(C(F)(F)F)c2)CC1` (stereo unspecified): -4.72%. Next, `Brc1ccc2c(c1)[C@H]1OCC[C@H]1[C@@H](c1cccs1)N2`: 10.2%; `Cc1cc(C)n(-c2ccc(C(=O)O)cc2[N+](=O)[O-])n1`: 3.87%. For `O=C(Nc1ccc(C(=O)O)cc1)/C(=C\c1ccccc1)NC(=O)c1ccc(Br)cc1`, the inhibition is -0.97%. To `COc1ccc(CNC(=O)CCC(=O)Nc2nnc(C(C)C)s2)cc1` belongs 2.41%; to `CC(C)Cc1nnc(NC(=O)CN2C(=O)NC3(CCCCC3)C2=O)s1`, 4.35%; to `Cc1ccc(-c2cc(C(F)(F)F)n3ncc(C(=O)N4CCCCC4c4cccnc4)c3n2)cc1` (stereo unspecified), -3.16%.

Turning to `O=[N+]([O-])c1cc(Br)c(O)c(/C=N/Nc2nc3ccccc3s2)c1`, the inhibition was 7.46%. For the molecule `CSc1nc(C)nc(C2CC2)c1C#N`, the inhibition was -2.16%.

For `Brc1ccc2ncnc(NCc3cccnc3)c2c1`, the inhibition is 4.75%.

Regarding `COc1ccc2c(c1)CCNC2Cc1ccc(OC)c(O)c1` (stereo unspecified), the inhibition was -7.5%. Next, `Cc1ccc(Oc2nc(-c3ccccn3)nc3ccccc23)cc1`: 4.2%; `CC(C)n1c(-c2ccncc2)n[nH]c1=S`: -1.2%; `CC1=C/C(=N\OS(=O)(=O)c2ccccc2)C=CC1=O`: 91.4% (active). To `O=c1[nH]snc1-c1c(Cl)cccc1Cl` belongs 1.3%.

For the molecule `CC(C)(C)c1cc(NC(=O)NN2CCOCC2)nn1-c1c(Cl)cc(Cl)cc1Cl`, the inhibition is -1.25%.

`COc1cc(/C=C(\C#N)c2nc3ccccc3[nH]2)ccc1O`: the inhibition is -5.76%. Next, `CCCC(C(=O)NC1CCCC1)N(C(=O)Cn1nnc(-c2ccc(C)o2)n1)c1cccc(O)c1` (stereo unspecified): -0.539%; `CCCCCCCCCCCCn1ccc(=N)cc1`: 87.5% (active). For `CCOC(=O)c1c(C)nc(-c2ccccc2)nc1NC(=O)C(C)C`, the inhibition was -1.6%. For `Cc1[nH]c(C)c(S(=O)(=O)N2CCN(c3cccc(C(F)(F)F)c3)CC2)c1C(=O)N1CCCCC1`, the inhibition was 0.76%.

Consider `COc1ccc(COC(=O)NC(C(=O)O)c2ccccc2)cc1` (stereo unspecified), for which the inhibition was -0.701%. For `CC(C)CC[n+]1ccn(C2=C([O-])c3ccccc3C(=O)/C2=N\S(=O)(=O)c2ccccc2)c1`, the inhibition was -5.54%. With `CC(=O)N1CCN(c2ccc(NCc3ccc(C(C)C)cc3)cc2)CC1`, the inhibition was -2.24%. To `Cc1cccc(-n2ncc(Cl)c(Cl)c2=O)c1` belongs 90.5% (active); to `Cc1cc([N+](=O)[O-])nn1Cc1ccc(F)cc1`, 7.4%. To `COc1cc2c(C(=O)N(C)c3cc(Cl)ccc3OC)cn(C)c(=O)c2cc1OC` belongs -4.19%.

As a reminder, the inhibition is the change of the read-out against control, counted positive when it falls.
